Screens as filed in PubChem.
A selection: hits, their analogues and other compounds. The true share with any hit is near 1.6%.
KCNQ2 enhance – potentiators of rat KCNQ2 potassium channel. O88943. B-score at 10 µM. 0.54% of 310,000 active. CHO-K1 KCNQ2, FluxOR thallium flux fluorescence; active compounds read high;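 active = fluorescence ratio B-score at least 3 SD of library B-scores, with initial fluorescence B-score within 3 of them, cut at about 5.3 in these data; same plate scores as AID 2156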;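 also: B-score of peak minus minimum over baseline fluorescence ratio after K+ and Tl+ stimulus; positive B-score means potentiation of KCNQ2 with more thallium influx and brighter signal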
Target sequence (O88943 whole entry, looked up): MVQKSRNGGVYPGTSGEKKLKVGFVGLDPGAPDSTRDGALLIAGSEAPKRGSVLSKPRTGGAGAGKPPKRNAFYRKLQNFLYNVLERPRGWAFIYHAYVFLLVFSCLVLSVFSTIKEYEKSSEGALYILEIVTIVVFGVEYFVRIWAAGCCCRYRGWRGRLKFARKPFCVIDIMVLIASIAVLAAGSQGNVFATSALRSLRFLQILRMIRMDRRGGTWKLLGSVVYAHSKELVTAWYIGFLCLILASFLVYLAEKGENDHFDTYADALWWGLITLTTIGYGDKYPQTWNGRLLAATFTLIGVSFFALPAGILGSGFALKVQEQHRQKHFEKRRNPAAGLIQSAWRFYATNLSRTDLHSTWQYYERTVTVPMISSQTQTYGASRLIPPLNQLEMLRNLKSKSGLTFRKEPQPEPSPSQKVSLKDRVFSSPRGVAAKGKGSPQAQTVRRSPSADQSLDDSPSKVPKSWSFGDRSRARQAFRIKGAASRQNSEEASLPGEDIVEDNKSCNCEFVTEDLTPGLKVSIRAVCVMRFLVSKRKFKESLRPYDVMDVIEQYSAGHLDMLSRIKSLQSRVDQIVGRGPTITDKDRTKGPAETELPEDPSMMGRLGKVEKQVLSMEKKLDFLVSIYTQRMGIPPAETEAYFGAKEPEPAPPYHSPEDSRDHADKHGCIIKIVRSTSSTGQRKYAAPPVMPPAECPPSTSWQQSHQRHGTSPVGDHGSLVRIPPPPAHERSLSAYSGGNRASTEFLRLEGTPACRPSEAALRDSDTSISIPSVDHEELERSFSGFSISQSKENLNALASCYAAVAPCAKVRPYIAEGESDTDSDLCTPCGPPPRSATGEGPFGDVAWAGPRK
KCNQ2 inh – blocks the rat KCNQ2 potassium channel; O88943; 1.1% of 310,000 active; B-score at 10 µM; AID 2156; CHO-K1 KCNQ2, FluxOR thallium flux, 20 min; active compounds read low;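 active = fluorescence ratio B-score at most minus 3 library SDs, with starting brightness B-score within 2 library SDs, cut at about -5.5 in these data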
* = called active by the depositor; i = inactive; · = no result shown.

SMILES	KCNQ2 enhance	KCNQ2 inh
COc1ccc(C(CCN2CCOCC2)c2c(O)cc(OC)cc2OC)cc1 (configuration not stated)	0.49	i
Oc1cc2c(cc1CN1CCN(c3cccc(C(F)(F)F)c3)CC1)CCC2	-7.26	-7.26*
CCn1cnc2sc(C(=O)Nc3ccccc3OC)c(C)c2c1=O	·	i
Cc1nc(CCNC(=O)c2ccccc2)cs1	1.49	i
CC(C)n1cc(/C=C2/NC(=O)N(c3cccc(Cl)c3)C2=O)c2ccccc21	·	i
COC(=O)c1ccccc1NC(=O)c1nc(S(=O)(=O)Cc2ccccc2)ncc1Cl	·	i
Cc1ccc(CS(=O)(=O)CCC(=O)NCc2ccccc2Cl)cc1	·	i
COCCCNC(=O)c1cc(Nc2ccc(OC)cc2OC)nc2ccccc12	0.01	i
Cc1ccccc1OCC(O)CNC1CCC(NCC(O)COc2ccccc2C)CC1 (configuration not stated)	-7.67	-7.67*
CC(=O)c1ccc2c(c1)C1C=CCC1C(c1cc3c(cc1Br)OCO3)N2 (configuration not stated)	-7.44	-7.44*
Cc1ccc(NC(=O)OCCN2CCN(Cc3ccccc3)CCC2=O)cc1C	·	i
O=C(Nc1ccc(Cl)cc1Cl)C1CCC(=O)N1Cc1ccccc1Cl (configuration not stated)	1.61	i
COc1cc2cc(C(c3nnnn3C3CCCC3)N3CCCCCC3)c(=O)[nH]c2cc1OC (configuration not stated)	-10.8	-10.8*
N#Cc1c(C(F)(F)F)cc(-c2ccc(F)cc2)[nH]c1=O	1.53	i
COc1cccc(-c2csc(NC(=O)Nc3ccccc3)n2)c1	·	i
COC(=O)c1nc2nc(-c3cccs3)cc(C(F)(F)F)n2n1	·	i
O=C(O)c1ccccc1C(=O)N1CCN(c2ccccc2)CC1	0.28	i
O=S(=O)(Nc1nc2ccc(S(=O)(=O)N3CCCCC3)cc2s1)c1ccccc1	·	i
COc1ccc(CCNc2ncnc3[nH]ncc23)cc1OC	·	i
CCOC(=O)c1nn(-c2ccc(C)c(C)c2)c(=O)c(C#N)c1C	·	i
CCOC(=O)c1[nH]c(C)c(C(=O)OC(C)C(=O)Nc2ncc(Cl)cc2Cl)c1C (configuration not stated)	·	i
Cc1cc(-c2cc(N)n(-c3ccccc3)n2)c(C)n1C1CCCC1	·	i
Cc1ccc(S(=O)(=O)NC(=S)NC2CCCCC2)cc1	4.09	i
O=C(COc1ccccc1)NCC(c1ccco1)N1CCN(c2ccccc2F)CC1 (configuration not stated)	-6.97	-6.97*
O=C(CC(O)(c1ccccc1)C(F)(F)C(F)F)c1cccs1 (configuration not stated)	·	i
SMILES	KCNQ2 enhance	KCNQ2 inh
CCS(=O)(=O)n1nc(-c2ccccc2)nc1NCc1ccco1	0.01	i
COc1cc(/C=N/NC2=NC(C)(C)Cc3ccccc32)cc(OC)c1OC	-5.61	-5.61*
CCCCCCCCCNC(=O)[C@H](NC(=O)COc1ccccc1)[C@@H]1NC(C(=O)OC)C(C)(C)S1 (some centres not stated)	-6.33	-6.33*
C=CCNC(=S)Nc1sc2c(c1C(=O)OCC)CC(C)(CC)OC2 (configuration not stated)	9.92*	i
Cc1[nH]c(=O)[nH]c(=O)c1NS(=O)(=O)c1ccc2c(c1)CCCC2	·	i
Cc1ccc(C)c(C(C)NC(=S)NC2CCCCC2)c1 (configuration not stated)	0.26	i
CCC(CC)C(=O)Oc1c(Sc2ccccc2[N+](=O)[O-])c(C)nn1C(C)(C)C	-6.01	-6.01*
CCn1c2ccccc2c2cc(NC(=O)C(C)Oc3ccccc3)ccc21 (configuration not stated)	·	i
COCc1ccc(CN2CCCC(C(=O)Nc3ccccc3-c3ccc(OC)cc3)C2)o1 (configuration not stated)	0.15	i
CCCCn1c(Cc2ccccc2)n[nH]c1=S	0.54	i
Nc1c(C(=O)NCc2ccc(Cl)cc2)sc2nc3c(c(C(F)(F)F)c12)CCC3	-6.07	-6.07*
Nc1nonc1-n1nnc(C(=O)N/N=C/c2cccc(F)c2)c1-c1ccc2c(c1)OCO2	·	i
COc1cccc(-c2nc(N3CCCCC3C)c3ccccc3n2)c1O (configuration not stated)	-6.81	-6.81*
CC1CCCN(C(C(=O)Nc2ccc3c(c2)OCO3)c2ccccc2)C1 (configuration not stated)	-5.74	-5.74*
O=C(NC1CCCC1)c1cnn2c(C(F)(F)F)cc(-c3ccco3)nc12	·	i
O=C(NCCCN1CCOCC1)c1cc(-c2ccc(Br)cc2)nc2ccccc12	-6.81	-6.81*
CN1CCN(c2cc(-c3ccccc3)nc3cc(-c4ccc(F)cc4)nn23)CC1	·	i
Cc1ccc(OCC(=O)NC2CCCc3ccccc32)c(C)c1 (configuration not stated)	·	i
O=[N+]([O-])c1ccc(/C=N/Nc2nc(N3CCCCC3)nc(N3CCCCC3)n2)o1	-5.56	-5.56*
